# Compound activity from PubChem BioAssay.
# Sampled rows, rich in hits. Any-hit rate of the full collection: about 2.2%.
# RTF Ca sens inh: cardiac RTF calcium sensitivity inhibitors, primary screen, biochemical, IANBD-TnC fluorescence, EC70 calcium. inhibition, % at 7.15 µM. IANBD-labeled cardiac RTF, Ca2+ fluorescence. actives 0.12% (n = 340,000). Troponin I, cardiac muscle (Homo sapiens) + Troponin T, cardiac muscle (Homo sapiens) + …. AID 493244, 2011;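 active = inhibition above the mean inhibition of all tested compounds plus 3 SD, cut at about 17% in these data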;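 note: assay run at fixed EC70 calcium of 1.6 mM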
# CRFBP-R2 agonist: agonists of CRF-BP/CRF-R2 complex, primary screen, cell-based, HEK293, calcium dye fluorescence, uHTS; activation, % at 13.2 µM; actives 0.46% (n = 350,000); calcium dye fluorescence (FLIPR); percent of saturating CRF peptide response;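 active = activation of at least 50%, plus an integration ratio under a set limit after plate pattern correction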;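 note: plate controls were neutral control wells without compound for no effect and CRF at EC100 for full effect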
# RTF Ca sens act: cardiac RTF calcium sensitivity activators, primary screen, biochemical, IANBD-TnC fluorescence, EC20 calcium | activation, % at 7.2 µM | IANBD-labeled TnC RTF fluorescence at EC20 calcium; 0% EC20 calcium, 100% full calcium | actives 0.24% (n = 340,000) | Troponin I, cardiac muscle (Homo sapiens) + Troponin T, cardiac muscle (Homo sapiens) + …;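 active = activation above the mean over all tested compounds plus 3 SD, cut at about 30% in these data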;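 note: rise in fluorescence read as greater calcium sensitivity of cardiac thin filaments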
# CRFBP-R2 block: antagonists of CRF-BP/CRF-R2 complex, primary screen, cell-based, HEK293, calcium dye fluorescence, uHTS; inhibition, % at 11.8 µM; CRF-induced calcium fluorescence; AID 588475, 2011; actives 0.59% (n = 350,000);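 active = inhibition of the ligand-induced calcium signal above about 50% at the single tested concentration, limit read from the data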
# Myeloid diff MLP: induction of myeloid progenitor differentiation, primary screen, cell-based, flow cytometry, MLPCN library; actives 1% (n = 360,000); AID 624256, 2012; calls only at 10 µM; ER-HoxA9 myeloid progenitors, lysozyme-GFP differentiation;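 active = normalized GFP-positive differentiation at or above the plate's own cutoff, the solvent-only control mean plus 3 SD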;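 note: cells exposed to compound for four days before flow analysis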
# * marks the source's active call; other numbers are inactive results; i = inactive; ? = inconclusive; nt = no result shown; + = active, no number.
SMILES,RTF Ca sens inh,CRFBP-R2 agonist,RTF Ca sens act,CRFBP-R2 block,Myeloid diff MLP
Cc1cccc([C@@H]2[C@@H]3C(=O)N(Cc4ccccc4)C(=O)[C@@H]3[C@]3(Cc4ccc(Cl)cc4)C(=O)N(c4ccccc4)C(=O)N23)c1,-11.9,0.1,1.3,-7.1,i
Cc1ccc(OC(=O)N(C)C[C@@H]2OCc3cn(nn3)CCCC(=O)N([C@@H](C)CO)C[C@H]2C)cc1,nt,-1.4,nt,11.9,i
Cc1ccc(C(=O)CSc2cc(C)[nH]c(=O)n2)cc1,-1.8,0.4,-2.7,5.8,i
N#CC(C#N)=C1C=C2C=C(N3CCCCC3)CCC2CC1 (stereo not drawn),nt,186.9*,nt,-153.6,nt
C/C(=N/Nc1ccc([N+](=O)[O-])cc1)c1c[nH]c2ccccc12,-14.4,39.0,8.0,-58.4,+
Cc1cc(/C=C2/C(=O)N(C)C(=S)N2C)ccc1N1CCCC1,-93.8,80.8*,32.4*,-136.4,i
CC(C)(C)c1cc(C(=O)NNC(=O)Nc2ccccc2)n(Cc2ccccc2)n1,-3.5,0.2,4.7,1.5,i
CC(NC(=O)c1ccco1)C(c1cccs1)N1CCN(c2ccccc2F)CC1 (stereo not drawn),3.5,-1.1,-14.3,16.4,+
CN1C(=O)c2cccc(NCCCN3C(=O)c4ccccc4C3=O)c2C1=O,-11.2,23.3,7.7,-64.7,i
Cc1ccc(NS(=O)(=O)c2ccc(C(=O)N3CCCC(C(F)(F)F)C3)cc2)cc1 (stereo not drawn),-5.5,70.8*,-0.1,-27.6,i
O=C(N/N=C\c1c(O)ccc2ccccc12)c1cncc(Br)c1,-46.2,166.9*,29.2,-112.8,?
NCC[C@H](O)C(=O)N[C@@H]1C[C@H](N)[C@@H](O[C@H]2O[C@H](CN)[C@@H](O)[C@H](O)[C@H]2O)[C@H](O)[C@H]1O[C@H]1O[C@H](CO)[C@@H](O)[C@H](N)[C@H]1O,0.8,-1.2,-2.3,64.3*,i
O=C(NN=Cc1c(O)ccc2ccccc12)c1ccncc1,-49.4,148.7*,31.3*,-101.7,nt
CCCCNc1c2c3c(cccc3n(C)c1=O)C(=O)c1ccccc1-2,i,239.2*,+,-272.5,i
COc1ccc(-c2nn(-c3ccccc3C)cc2CNCc2cccnc2)cc1F,6.6,1.8,0.6,73.3*,i
N#C/C(=C/c1ccc(-c2ccccc2)o1)c1nc(-c2cccs2)cs1,-43.5,158.7*,93.4*,-198.4,+
O=C(NNC(=S)Nc1ccc(Cl)cc1)c1ccccc1OC(F)F,2.9,51.1*,9.4,-52.0,i
CC1=C(C(=O)Nc2ccccc2)C(c2ccc(C)o2)n2c(s/c(=C\c3ccco3)c2=O)=N1 (stereo not drawn),-7.0,3.0,-0.6,-6.9,+
COC(=O)Nc1ccc(S(=O)(=O)N2CCC(C(=O)NC3CCCCC3)CC2)cc1,3.1,-0.9,-1.3,-14.1,+
CC1(c2ccc([N+](=O)[O-])cc2)NC(=O)N(CC(=O)c2ccc3c(c2)OCO3)C1=O (stereo not drawn),5.3,60.3*,-0.7,-16.3,i
COc1cc2c(cc1OC)C(c1c(Cl)cccc1Cl)NC(=O)C2 (stereo not drawn),2.2,52.1*,-1.6,0.0,i
CC(=O)N1CCN(S(=O)(=O)c2cccc(C(=O)N3CCN(S(=O)(=O)c4c(C)c(C)cc(C)c4C)CC3)c2)CC1,nt,0.4,nt,3.3,i
Cc1cccc(N2CCN(S(=O)(=O)c3ccc4c(c3)C(C)(C)C(=O)N4C)CC2C)c1 (stereo not drawn),-16.1,-0.2,0.8,22.3,i
Cc1cccc(-n2c(SCC(=O)N3CC(=O)Nc4ccccc43)nc3ccccc3c2=O)c1,-3.6,7.9,-3.0,-19.9,i
CC(C)c1ccc(NC(=O)c2ccc(NS(C)(=O)=O)cc2)cc1,-6.6,0.9,0.7,-16.8,+
SMILES,RTF Ca sens inh,CRFBP-R2 agonist,RTF Ca sens act,CRFBP-R2 block,Myeloid diff MLP
CC(C)(C)c1cc(C(=O)O)n(Cc2ccc(Cl)cc2Cl)n1,-5.5,1.0,10.7,15.1,i
Cc1cc(=O)oc2cc(O[C@@H]3O[C@H](CO)[C@H](O)[C@H](O)[C@H]3O)ccc12,-8.0,1.0,-4.3,-0.7,i
O=C(NCc1ccccn1)C1CCN(S(=O)(=O)c2ccccc2)CC1,-4.4,3.7,6.5,8.4,i
N#CC1(NC(=O)COC(=O)c2ccccc2[N+](=O)[O-])CCCCC1,0.3,0.1,4.6,-6.7,i
Cc1cc(N2CCCC2)ccc1NC(=O)COc1ccccc1,-16.8,0.4,-13.7,3.1,+
CC(=O)Nc1ccc(NC(=O)CCNS(=O)(=O)c2cccc3nsnc23)cc1,-7.6,1.1,5.0,-13.3,i
CCOC(=O)c1cc(C#N)c(SC)nc1C,5.3,-1.7,7.1,-8.5,i
CCC(C(=O)Nc1ccccc1OC)n1c(C(=O)OC)cc2ccsc21 (stereo not drawn),-4.1,3.7,-6.3,21.8,+
O=C(NNc1ncnc2c1cnn2-c1ccc(F)cc1)c1ccco1,1.2,-1.6,-1.4,68.0*,i
CC(C)(C)c1ccc(OCC(=O)NNC(=O)CCc2ccccc2)cc1,2.6,-1.0,-7.1,-10.3,i
CC1=C/C(=N\OC(=O)/C=C/c2ccccc2)C(C)=CC1=O,-1.1,0.3,-5.5,-7.8,+
Cc1cc(N2CCCC2)ccc1/C=C1/C(=O)N(C)C(=S)N1C,-2.1,5.3,9.9,-23.1,+
CCCCCC(=O)N1C[C@H](n2cc(-c3ccc(F)cc3)nn2)[C@@H](O)C[C@@H]1c1ccc(Cl)cc1,nt,-1.0,nt,6.6,i
CN1/C(=C/C(=O)CSc2ccccc2C(=O)O)C(C)(C)c2ccccc21,-7.1,1.6,-2.4,4.0,+
CCCNC(=O)C1(C)CCN1C(=O)Cc1ccc(C(C)(C)C)cc1 (stereo not drawn),nt,nt,nt,nt,i
COc1ccc(C(=O)Nc2cccc(NC(C)=O)c2)cc1OC,-11.5,-0.1,0.0,9.6,+
COc1ccc(NS(=O)(=O)c2cc(NC(=O)C3CC3)ccc2N2CCCCC2)cc1,-3.3,0.8,0.3,-9.6,+
O=C(CCC(=O)N1CCN(S(=O)(=O)c2ccc([N+](=O)[O-])cc2)CC1)N1CCOCC1,-4.9,8.7,5.3,19.0,i
CCOC(=O)Cc1csc(NC(=O)CSc2nnc(-c3ccncc3)o2)n1,nt,121.4*,nt,-221.8,i
Cc1cccc([C@@H]2[C@@H]3C(=O)N(Cc4ccccc4)C(=O)[C@@H]3[C@]3(Cc4ccc(Cl)cc4)C(=O)N(c4cccc(Br)c4)C(=O)N23)c1,9.3,2.8,6.1,-1.0,+
COc1ccc(C(=O)NNC(=S)NC(=O)c2ccc(Cl)cc2)cc1,nt,116.5*,nt,1.7,nt
CC(=O)c1ccc(N2CCN(C(=O)CCCn3c(=O)[nH]c4ccc(Br)cc4c3=O)CC2)cc1,-10.3,-1.9,3.9,9.2,i
